Bioassay records (PubChem)
ERa coact pot: enhancers of ERα–SRC-1 coactivator binding, primary screen, biochemical, TR-FRET, ERα LBD, low estradiol. TR-FRET ERalpha-LBD/SRC-Cy5 coactivator binding, 2 h; 100 = basal binding, no effect. coactivator binding (% of control), % at 25.6 µM. actives 1.3% (n = 86,000); in the data active = activity above about 200%;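 note: binding measured in presence of low estradiol as agonist stimulus; 0% = peptide alone without receptor and 100% = receptor with peptide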
ERb coact inh: inhibitors of ERβ-SRC1 coactivator interaction, primary screen, biochemical, TR-FRET, ERβ LBD, SRC-1 peptide | Estrogen receptor beta (Homo sapiens), Q92731 | TR-FRET ER-beta LBD / SRC1-Cy5 peptide binding; receptor agonist-loaded with 1 µM estradiol | inhibition, % at 25.6 µM | actives 1.3% (n = 86,000);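 active = compounds whose percent inhibition of the receptor-coactivator binding signal exceeds about 50% in the single-dose screen, limit read from the data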;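 note: 0% = receptor plus peptide wells without compound and 100% = peptide-only wells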
Target sequence (Q92731 whole entry, looked up, the tested form may be a part): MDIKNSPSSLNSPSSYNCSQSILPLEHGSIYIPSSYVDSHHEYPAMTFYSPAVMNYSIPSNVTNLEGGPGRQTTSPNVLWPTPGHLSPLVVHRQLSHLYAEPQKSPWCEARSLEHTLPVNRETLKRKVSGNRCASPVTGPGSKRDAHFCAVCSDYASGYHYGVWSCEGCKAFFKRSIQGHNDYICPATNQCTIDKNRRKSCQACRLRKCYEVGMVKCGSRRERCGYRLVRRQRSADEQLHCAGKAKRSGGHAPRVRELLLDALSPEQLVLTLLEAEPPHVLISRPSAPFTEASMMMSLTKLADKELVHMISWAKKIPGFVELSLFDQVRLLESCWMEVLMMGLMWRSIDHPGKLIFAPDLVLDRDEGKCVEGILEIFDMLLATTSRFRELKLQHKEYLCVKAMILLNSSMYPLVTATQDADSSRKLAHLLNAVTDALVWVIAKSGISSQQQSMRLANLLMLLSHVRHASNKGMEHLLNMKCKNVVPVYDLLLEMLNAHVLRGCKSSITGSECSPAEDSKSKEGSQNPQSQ
EphB4 ephrin blk: EphB4-ephrin-B2 interaction antagonists, primary screen, biochemical, TNYL-RAW peptide probe, fluorescence polarization | Ephrin type-B receptor 4 (Homo sapiens), P54760 | EphB4 LBD / TNYL-RAW-Alexa532 peptide | inhibition, % at 7 µM | AID 720, 2007 | actives 0.15% (n = 97,000);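 active = inhibition above the screen-wide mean inhibition plus 3 SD, cut at about 15% in these data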;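 note: 0% = DMSO wells and 100% = excess unlabeled TNYL-RAW peptide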
ERa SRC1 inh: ERα–SRC-1 coactivator interaction inhibitors, primary screen, biochemical, TR-FRET, ERα LBD, estradiol-bound; actives 1.7% (n = 86,000); inhibition, % at 25.6 µM; Estrogen receptor (Homo sapiens), P03372; TR-FRET ER-alpha LBD / SRC-1 peptide; AID 629, 2007; in the data active = inhibition above about 50%;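 note: 0% = receptor plus peptide control and 100% = peptide only without receptor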
MT1-MMP txn act: MT1-MMP promoter reporter activation – cell-based, luciferase luminescence, primary screen | HT1080 MT1-MMP promoter luciferase reporter, overnight; active compounds read high | activation factor at 10 µM | actives 0.16% (n = 86,000);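 active = activation factor of at least 2 for MT1-MMP transcription at 10 µM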
Candida biofilm: clotrimazole potentiators killing Candida biofilms, primary screen, with clotrimazole, Alamar Blue; C. albicans biofilm + clotrimazole; inhibition, % at 6 µM; actives 0.14% (n = 85,000);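 active = inhibition above 20%; inactive = inhibition below 20%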;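 note: preformed 24 hr biofilms exposed to compound for 48 hr; 0% = biofilm without compound and 100% = blank killed by clotrimazole plus chlorhexidine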
* hit, by the source's call; / = no result given; [ ] = remark or other dose. Rows were chosen to be rich in hits. Some 3.2% of all compounds tested hit in one or more screens of this group.

SMILES | ERa coact pot | ERb coact inh | EphB4 ephrin blk | ERa SRC1 inh | MT1-MMP txn act | Candida biofilm
CCOCC(=O)Nc1nc2ccc(OC)cc2s1 | 117 | -8 | -1 | -13 | 1 | -2
Cc1cc(C(=O)N/N=C/c2cccc([N+](=O)[O-])c2)c(C)o1 | / | / | -6 | / | / | /
CN(C)S(=O)(=O)c1ccc2nc(NC(=O)c3cccs3)sc2c1 | 109 | 1 | 9 | -6 | 1.5 | -3
CC(=O)C1=C(O)C=C(c2ccco2)CC1c1ccco1 (stereo not drawn) | 86 | 50*[fluorescence artefact?] | 10 | 17 | 1.2 | 0
Cc1ccc2ccc(C3C(=O)c4ccccc4C3=O)nc2c1 | 395* | 2 | 3 | 11 | 1.3 | 2
CC(=O)Nc1sc2c(c1C(N)=O)CCC2 | 96 | -17 | 3 | -40 | 1.1 | 7
CCOCCCNC(=O)c1c[nH]c2ccc(S(=O)(=O)Nc3cccc(OC)c3)cc2c1=O | 32 | 16 | 1 | 53* | 1 | -3
COc1ccc(C(=O)Nc2ccc(N3CCCC3)cc2)cc1 | 24 | 41 | 2 | 84*[fluorescence artefact?] | 1.3 | 80*
CCc1ccc(N/C(SCc2ccccc2C)=C(/C#N)C(=O)NCc2ccco2)cc1 | / | / | 4 | / | / | /
C=CCSc1nc(C)cc(/C=C\c2ccccc2)c1C#N | / | / | -8 | / | / | /
COc1nc2c(C)cccc2cc1-c1noc(-c2ccco2)n1 | 192 | 32 | -5 | 55*[fluorescence artefact?] | 1.8 | 6
CCC(=O)Nc1nonc1-c1nc2ccccc2n1Cc1ccc(Cl)c(Cl)c1 | 109 | 51*[fluorescence artefact?] | / | 58*[fluorescence artefact?] | 1 | 8
Cc1nn(Cc2ccc(Cl)cc2Cl)c(C)c1NC(=O)NC12CC3CC(CC(C3)C1)C2 | / | / | 7 | / | / | /
O=C(CSc1ncccc1-c1nc2ccccc2[nH]1)NCc1ccco1 | 63 | 32 | 2 | 39 | 1 | 9
CC1CCCCN1CC(=O)Nc1sc2c(c1C#N)CCC2 (stereo not drawn) | 73 | 53* | -5 | 46 | 1.1 | 11
CC1=CC(=C2C(=O)c3ccccc3C2=O)C=C(C)O1 | 884*[fluorescence artefact?] | 3 | 7 | 8 | 1.3 | 4
CCN1CCN(C(=O)CCc2ccc(S(=O)(=O)NCCc3ccccc3)cc2)CC1 | 106 | -6 | 5 | 13 | 1.2 | 3
COC(=O)[C@@]1(Cc2ccc(F)cc2)[C@@H]2C(=CC(=O)[C@H]2CC(=O)C(=O)N(C)C)CN1C(=O)c1ccccc1 | / | / | / | / | 1.1 | /
Cc1ccccc1NC(=O)CSc1nc2c(c(-c3ccco3)c1C#N)CCCC2 | 290*[fluorescence artefact?] | 16 | -3 | 24 | 1.2 | -5
COc1cc2[nH]c(=S)n(C3CCCC3)c(=O)c2cc1OC | 114 | -3 | / | 1 | 1.1 | 0
NC(=O)c1ccsc1NC(=O)COC(=O)C1CCCN1C(=O)c1cccs1 (stereo not drawn) | 44 | 68*[fluorescence artefact?] | 1 | 53*[fluorescence artefact?] | 1.1 | 6
COc1ccc(-c2nn(C)c(=O)c3ccccc23)cc1NC(=O)COc1ccc(C)cc1 | 487*[fluorescence artefact?] | 16 | -3 | 11 | 1 | 6
CC(Nc1cc(N2CCN(C(=O)C(C)(C)C)CC2)ccc1[N+](=O)[O-])c1ccccc1 (stereo not drawn) | / | / | 3 | / | / | /
Cc1nc2c(ccc3nc(NC(=O)c4ccc5c(c4)OCCO5)sc32)s1 | 201*[fluorescence artefact?] | 58*[fluorescence artefact?] | 4 | 75*[fluorescence artefact?] | 0.3 | 8
Oc1c(CN2CCCCC2)cc(COCc2ccccc2)c2cccnc12 | / | / | 20* | / | / | /
SMILES | ERa coact pot | ERb coact inh | EphB4 ephrin blk | ERa SRC1 inh | MT1-MMP txn act | Candida biofilm
CCC(=O)Nc1cc(-c2nn(C)c(=O)c3ccccc23)ccc1OC | / | / | 1 | / | 1.3 | /
Cc1ccc(C(=O)Nc2sc3c(c2C(=O)NCc2ccco2)CCCC3)cc1 | 141 | 10 | 2 | 7 | 1.2 | 1
CC(=O)Nc1nc2n(n1)C(c1ccccc1)C=C(c1ccccc1)N2 (stereo not drawn) | 100 | 12 | -4 | -1 | 1.1 | 4
COC(=O)c1ccc(Cn2cnc3c(sc4nc(N5CCOCC5)c5c(c43)CCCC5)c2=O)o1 | 203* | 36 | / | 10 | 1 | -2
COc1cccc(OCc2nnc(SCC(=O)NCc3ccco3)n2CCc2ccccc2)c1 | 174 | 44 | -4 | 57* | 1.1 | 9
Cc1nn(-c2ccccc2)c2sc(C(=O)C(C#N)c3ccccn3)cc12 (stereo not drawn) | 23 | 93*[fluorescence artefact?] | / | 79*[fluorescence artefact?] | 1.1 | 13
CC1(C)Nc2ccccc2N(CC(=O)N2CCCCC2)C1=O | / | / | -6 | / | 1.1 | /
CCn1cc(C(=O)Nc2ccccc2C(=O)OC)c(=O)c2ccc(C)nc21 | 99 | -3 | / | -9 | 1.1 | 8
CCOC(=O)CSC1=C(C#N)C(C)C2=C(CCCC2=O)N1 (stereo not drawn) | 114 | -6 | -1 | 0 | 1.2 | 6
CC1C=Cc2ccccc2N1C(=O)c1ccccc1 (stereo not drawn) | 109 | -10 | 4 | -8 | 1.3 | -2
c1coc(-c2ncc[nH]2)c1 | 119 | -7 | 0 | -14 | 1.1 | 4
Cc1c([C@H]2[C@@H](CC#N)C2(C)C)c2ccccc2n1C | 73 | 69* | 4 | 63*[fluorescence artefact?] | 1 | 7
CCSc1nnc(NC(=O)c2ccccn2)s1 | 92 | -4 | / | 10 | 0.9 | 3
CCc1nn(C(C)C(=O)NC(C)CCc2ccco2)c(=O)c2cc3occc3n12 (stereo not drawn) | / | / | / | / | 1.1 | /
O=C1c2ccccc2-c2c1cccc2C(=O)N1CCOCC1 | 110 | 56*[fluorescence artefact?] | -6 | -3 | 1.3 | 5
CCCCN(CCCC)S(=O)(=O)c1ccc(NC(=O)CN2CCOCC2)cc1 | 93 | 1 | -6 | -1 | 1 | 7
COc1cc(NC(=O)c2cc3c(=O)n(C)c4ccccc4c3n2C)cc(OC)c1OC | 330* | -5 | -10 | -23 | 1.1 | 18
CCCCN(C(=O)NC(=O)Nc1ccccc1OC)S(C)(=O)=O | 110 | -3 | 3 | -5 | 1.1 | 9
CCCNC(=O)NC1C(NC(=O)NCCC)N(C)C(=O)N1C (stereo not drawn) | / | / | 4 | / | 1.1 | /
Cc1ccc2[nH]c(=O)c(-c3noc(-c4ccncc4)n3)cc2c1 | 104 | 8 | 3 | 5 | 1 | 1
